# Source: ChEMBL document CHEMBL4513216, “Probing the Open Global Health Chemical Diversity Library for Multistage-Active Starting Points for Next-Generation Antimalarials” (ACS Infect Dis, 2020)
# Among all 68,000 compounds or so, about 2,700 (4%) showed an effect of 50% or more. This excerpt belongs to a sample that is enriched for strong results.
# System: Plasmodium berghei
# Test: Screen against P. berghei liver stage (PbLuc), transformed with Luciferase, at 2uM
# Type: functional, HepG2
# Details: tested at 2 uM
row,SMILES,INHIBITION [%]
1,Cc1csc2c(=O)n3c(nc12)CCN(C(=O)c1ccccn1)CC3,-25.54
2,COc1ccc(C[C@@H]2CC[C@H](CN(C)C3CCN(C)CC3)O2)cc1,68.08
3,Cn1ccnc1-c1nc(N2CCCCC2)ncc1-c1ccccc1F,-29.24
4,Cc1nnc(SCC(=O)NCc2ccc3c(c2)CCC(=O)N3)n1C,26.03
5,CS(=O)(=O)N1CCC(NC(=O)COc2ccc(Cl)cc2)CC1,54.86
6,OC1(c2ccc(F)cc2)CCN(Cc2ccccc2N2CCCC2)CC1,58.02
7,COc1cc2c(cc1-c1nc3c(cnn3C)[nH]1)OCO2,21.97
8,COCCN(Cc1ccc(C)o1)C(=O)Nc1ncc(C)s1,62.51
9,CC(C)(CN)NS(=O)(=O)c1cccc(F)c1F,-6.69
10,Cc1cccc(CN2CCN(C(=O)c3cnc(C)[nH]c3=O)CC2)c1,43.15
11,CCC(NC1CSCCSC1)c1ccc(S(C)(=O)=O)cc1 (centres undefined),9.51
12,CCOC(=O)CN1C(=O)CN(S(C)(=O)=O)CCC(OC)c2ccccc21 (centres undefined),12.44
13,CCOc1ccccc1NC(=O)N(CCO)Cc1ccsc1,38.66
14,CC(C)c1nc(CN(C)C2CCCN(c3cccnn3)C2)no1 (centres undefined),-68.26
15,Cc1cc(NCC2CCCO2)cc(=O)n1C (centres undefined),-0.15
16,O=C(CCc1ccccc1)NCC(O)c1c(F)cccc1F (centres undefined),-17.44
17,CN(Cc1n[nH]c2c1CCCC2)c1cc(N2CCOCC2)nc(N)n1,-32.88
18,CCc1noc(C(C)N2CCN(c3ncnc4sccc34)CC2)n1 (centres undefined),52.89
19,Nc1cc(CCC2CN(Cc3ccc4cc[nH]c4c3)CCO2)ccn1 (centres undefined),52.69
20,COc1ccc(C2=CCN(C(=O)C3CCCN(C(C)=O)C3)CC2)cc1 (centres undefined),68.24
21,Cc1cc(NC(=O)CN2CCC(N(C)Cc3ncc(C)o3)C2)n(C)n1 (centres undefined),57.11
22,Cc1nc(C2CCCN2C(=O)Cc2cccc(F)c2)nc(O)c1C (centres undefined),27.81
23,Cc1cc(C(=O)Nc2cc(C3CC3)n[nH]2)c2c(C)nn(C)c2n1,40.99
24,Cc1nccn1C1CCCN(C(=O)c2ccc3nncn3c2)C1 (centres undefined),47.87
25,O=C(NCc1cnc2n1CCN(Cc1ccoc1)C2)c1ccno1,42.64
26,Cn1cc(C(=O)N2CC[C@@H]3[C@@H]2CCN3Cc2ccccc2)cn1,28.85

row,SMILES,INHIBITION [%]
1,COc1ccc(C(CC(=O)O)NC(=O)CCc2cccs2)cc1OC (centres undefined),36.38
2,CCn1cc(C(=O)N2CCOC(c3nc(-c4cccs4)no3)C2)cn1 (centres undefined),-36.52
3,COCCOCCCNC(=O)c1cc(Cl)cc2cccnc12,-18.52
4,COCCCn1ccnc1-c1cnc(OC)nc1,-26.85
5,Nc1ncnc2nc(C3CCN(C(=O)Cc4ccccc4)C3)ccc12 (centres undefined),-7.22
6,O=C(NCC1CC1)C1CN(Cc2cccs2)Cc2ccnn2C1 (centres undefined),23.53
7,O=C1CC(c2ccc(C(=O)O)cc2)c2ncn(-c3ccccc3)c2N1 (centres undefined),-29.53
8,NS(=O)(=O)c1ccc(NCc2ccco2)c2ncccc12,7.3
9,Cn1ccc(CN2CCCC23CCN(Cc2cccc(F)c2)CC3)n1,1.81
10,Cc1ccc(C(=O)N2CCC(Oc3ccc(F)cc3F)CC2)c(=O)[nH]1,60.31
11,O=C(NCc1nnc2n1CCCCC2)N1CCc2sccc2C1,32.11
12,O=C(C1CCCN(CCc2ccc3c(c2)CCO3)C1)N1CCCC1 (centres undefined),-0.62
13,CN(Cc1ccc(-n2cccn2)cc1)c1nc(N)nc2c1CCNCC2,18.01
14,O=C1O[C@@H]2CN(C3CCOCC3)C[C@@H]2N1CCCc1ccc(F)cc1,-23.46
15,O=C(NCCc1ccncc1)c1ccc(S(=O)(=O)NC2CCC2)cc1,28.85
16,O=C(NCC1CC1)C1CN(Cc2ccncc2)Cc2ccnn2C1 (centres undefined),7.55
17,CNC(=O)COc1ccc(CNCc2c(C)nn(C)c2N(C)C)cc1,-5.7
18,CN(C)C(=O)C1(CCCc2ccncc2)CCCN1 (centres undefined),54.82
19,CCc1nc(C)ncc1C(=O)N1CCCC(n2nc(C)nc2C)C1 (centres undefined),36.92
20,CCCn1ccnc1CN1CCc2[nH]cnc2C1Cc1ccccc1 (centres undefined),-76.22
21,COCCCNC(=O)NCc1nc(C)c(C)o1,-62.18
22,CN(Cc1ccc(F)cc1F)CC(C)(CO)CO,38.67
23,CCCC1CCCN(C(=O)Nc2cccnc2OC)CC1 (centres undefined),0.73
24,CC(C)c1cc(C(=O)NCCCN(C)C)nc(N2CCCC2)n1,27.54
25,CC(C)NC(=O)CNC(=O)C12CCC(=O)N1c1cc(Cl)ccc1S2 (centres undefined),62.51
26,CN(C(=O)c1cn(C)cn1)[C@@H]1CCC[C@@H](Oc2ccccc2)[C@@H]1O,32.81

row,SMILES,INHIBITION [%]
1,Cc1noc(C(C)C)c1C(=O)NCC(c1ccsc1)N(C)C (centres undefined),63.95
2,Cc1ccc(C2CCCCCN2CCCS(C)(=O)=O)o1 (centres undefined),38.67
3,Cc1ocnc1C(=O)N1CCC2(CC1)c1nc[nH]c1CCN2CC(C)C,52.83
4,O=C(C1CCC1)N1CCC2(CCNCC2)C1,2.94
5,CCN1C(=O)CCCC12CCCN(C(=O)c1ccoc1C)C2 (centres undefined),50.17
6,CNC(=O)c1cccc(NC(=O)NC(C)c2cc(C)oc2C)c1C (centres undefined),57.75
7,O=C(Nc1cc(F)ccc1OCC1CCCO1)N1CCCC1 (centres undefined),-5.1
8,COCCN(C)C(=O)c1nc2c(s1)CCCN2C,32.04
9,CC(c1ccccc1)N(C)CC(=O)NCCC#N (centres undefined),59.24
10,O=C(c1ccc(S(=O)(=O)NCC(F)F)cc1)N1CC[C@H]2CNC[C@H]21,26.74
11,CCN(CCC(F)(F)F)S(=O)(=O)c1cccc(F)c1C#N,-46.3
12,CN(C)CCOCc1cncc2c1CCN(C(=O)C1CCOCC1)C2,26.48
13,CN(C)S(=O)(=O)N1CCCCCC1c1cc(-c2ccc(F)cc2)no1 (centres undefined),6.64
14,COc1cc(C2(C(=O)N3CCN(CC(C)O)CC3)CC2)ccc1C (centres undefined),-71.2
15,CC(=O)Nc1cc(C(=O)N2CCOCC2c2ccc(C)o2)ccc1F (centres undefined),44.99
16,CC1CN(C(=O)C2(c3ccc(F)cc3F)CCOCC2)CCO1 (centres undefined),20.14
17,Cc1noc(C(C)C)c1C(=O)NCCC(=O)N1CCCCC1,11.57
18,CC(C)N(C)S(=O)(=O)N1CCCC1C(=O)N1CCSCC1 (centres undefined),-36.67
19,O=C(NCc1nnc2n1CCC2)N1CCc2sccc2C1,15.67
20,Cc1ccc(CN2CC[C@H]3O[C@@H](C(=O)N4CCCO4)CC[C@H]32)s1,-25.79
21,Cc1c(CN2CCCC(C(=O)Nc3ccccc3)C2)cc(C#N)n1C (centres undefined),9.63
22,CNC(=O)C1CCCCN1C(=O)c1sc(-c2ccc(C)o2)nc1C (centres undefined),16.73
23,COc1ccc(CCC(=O)NCCN2CCC(c3cccs3)CC2)cc1,11.78
24,Cc1cccc(C(C)CNS(=O)(=O)CCCC#N)c1 (centres undefined),16.95
25,Cc1ccccc1CCC1CCCN(Cc2nnc(-c3ccco3)o2)C1 (centres undefined),55.7
26,COc1cccc(CC(=O)N2CCC3(CC2)OCCCC3O)c1OC (centres undefined),3.4

row,SMILES,INHIBITION [%]
1,Cc1cnn(CC2CN(Cc3nc4ccccc4s3)CCO2)c1 (centres undefined),53.98
2,Cc1cccc(CN2CCn3cc(CNC(=O)CC4CC4)nc3C2)n1,17.24
3,O=C(NCC1CC1)C1CN(c2ncccn2)Cc2ccnn2C1 (centres undefined),64.37
4,COc1cccc2c1OCC(C(=O)NCCCn1nc(C)c(Cl)c1C)C2 (centres undefined),50.59
5,O=C(c1ccc(F)cc1)N1CCC2(CCCN2CC2CC2)CC1,-38.96
6,COC(=O)[C@@H]1Cc2ncn(C(C)C)c2CN1S(=O)(=O)Cc1ccccc1,39.18
7,CC(NC1CCCC1)c1ccccc1-n1cccn1 (centres undefined),21.28
8,O=C(c1ccnnc1)N1CCC2(CC1)CN(c1ccccn1)CCO2,-0.91
9,Cc1nn(C)c(C)c1C(=O)N1CCN(c2ccncc2Cl)CC1,4
10,O=C(CC1CCCO1)NCc1ccccc1Cn1cncn1 (centres undefined),8.37
11,CCc1nccn1C1CCCN(C(=O)c2csc(COC)n2)C1 (centres undefined),24.15
12,CCn1cncc1CN(Cc1ccc(OC)cc1OC)CC1CCCO1 (centres undefined),33.64
13,O=C(CN1CCC(c2cccc(F)c2)C1)NCC(F)(F)F (centres undefined),20.28
14,Cc1nccc([C@H]2C[C@@H]3CCN(S(=O)(=O)N(C)C)C[C@H]3O2)n1,21.33
15,COc1cccc(-n2nnc(C(=O)N3CCC(C(N)=O)CC3)c2C)c1,56.78
16,Cn1nc(Br)c2c(NCCNc3ncccn3)ncnc21,33.11
17,CNC(=O)CN1CCOCC2(C1)CN(C(=O)CC(C)C)CCO2 (centres undefined),-1.18
18,COCCC(=O)N1CCC2(COCc3cnc(NCC4CC4)nc32)C1 (centres undefined),-20.77
19,CN(C)CCCN(CCC#N)C(=O)Nc1ccc2[nH]ccc2c1,-28.09
20,CCn1nnc2c1C(COCCN(C)C)CN(S(C)(=O)=O)C2 (centres undefined),34.19
21,N#CC1(C(=O)N2CCN(Cc3cscn3)CC2)CCCC1,34.83
22,Cc1cc(C)c(S(=O)(=O)Nc2c(C)nc(N(C)C)nc2C)cc1C,-46.61
23,NC(=O)CN1C(=O)CO[C@H]2CN(Cc3ccccc3)C[C@H]21,41.93
24,COCCN(C)C(=O)c1ccc2onc(-c3coc(C)n3)c2c1,32.04
25,Cc1noc(C)c1CN1C(=O)[C@@H]2CC[C@H]1CN(C(=O)c1cscn1)C2,-13.89
26,COCCN(C)CC(=O)N1C[C@@H](NC(C)=O)[C@H](c2ccc(OC)cc2)C1,53.13
